# Source: the supplement of paper PMC3414501
# Where a name gives a salt, the structure may show the parent alone. Unmarked numbers belong to inactive results.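 How the source made its calls: active = HIS4 sensitivity z-score above 5 vs DMSO controls; inactive = score 5 or below.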
# Test system: S. cerevisiae NKY1551 his4x/his4B, sporulating
# Experiment: HIS4 meiotic recombination assay sensitivity score (z-score vs DMSO controls); higher = stronger inhibition of sporulation/recombination, active = hit call of the paper
# Method: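 NIH Clinical Collection compounds were added 1:100 from stock (about 100 µM final) to S. cerevisiae. Growth: average doubling time (AvgG) over 24 h of BY4741 (wild-type) or AD1-9 (drug-efflux-pump deficient) in rich media. HIS4: the his4x/his4B heteroallelic recombination reporter strain (SK1) was sporulated 5 h with compound at 30°C, then colony density was read on -his plates after 48 h. Sensitivity score = (compound − mean of 8 DMSO controls)/SD of DMSO controls. Hit cutoffs are >2 for growth and >5 for sporulation.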
row,Structure (SMILES),HIS4 meiotic recombination assay sensitivity score
1,"CNCC[C@H](Oc1cccc2ccccc12)c1cccs1 [Duloxetine] (stock concentration (mM, diluted 1:100): 10)",-1.33
2,"Nc1ncnc2c1ncn2[C@@H]1O[C@H](CO)C[C@@H]1O [3-Deoxydenosine] (stock concentration (mM, diluted 1:100): 10)",7.05 (active)
3,"CN(C)CCOc1ccc(/C(=C(/CCCl)c2ccccc2)c2ccccc2)cc1 [Toremifene citrate] (stock concentration (mM, diluted 1:100): 10)",3.57
4,"CCN(CC)CC1CCCCN1CC(=O)N1c2ccccc2C(=O)Nc2cccnc21 (stereo not given) [Otenzepad] (stock concentration (mM, diluted 1:100): 10)",-0.63
5,"CO[C@H]1/C=C/O[C@@]2(C)Oc3c(C)c(O)c4c(O)c(c(/C=N/N5CCN(C6CCCC6)CC5)c(O)c4c3C2=O)NC(=O)/C(C)=C\C=C\[C@H](C)[C@H](O)[C@@H](C)[C@@H](O)[C@@H](C)[C@H](OC(C)=O)[C@@H]1C [Rifapentine] (stock concentration (mM, diluted 1:100): 10)",-0.69
6,"C/C=C1\[C@H]2C=C(C)C[C@]1(N)c1ccc(=O)[nH]c1C2 [Huperzine a] (stock concentration (mM, diluted 1:100): 10)",-0.7
7,"Nc1[nH]c(=O)ncc1F [5-Fluorocytosine] (stock concentration (mM, diluted 1:100): 10.5)",-1.29
8,"O=C(O[C@H]1[C@H](Oc2ccccc2COC(=O)C2(O)C=CCCC2=O)O[C@H](CO)[C@@H](O)[C@@H]1O)c1ccccc1 (stereo not given in full) [Tremulacin] (stock concentration (mM, diluted 1:100): 10)",-1.23
9,"O=C(O)/C=C/c1ccc(Cn2ccnc2)cc1 [Ozagrel hydrochloride] (stock concentration (mM, diluted 1:100): 8.6)",0.54
10,"CN(C)[C@@H]1C(O)=C(C(=O)NCN2CCCC2)C(=O)[C@@]2(O)C(O)=C3C(=O)c4c(O)cccc4[C@@](C)(O)[C@H]3C[C@@H]12 [Rolitetracycline] (stock concentration (mM, diluted 1:100): 10)",3.05
11,"O=C1CC[C@@H](C(=O)N2CSC[C@H]2C(=O)O)N1 [Pidotimod] (stock concentration (mM, diluted 1:100): 10)",-0.31
12,"CN1CCC(=C2c3ccccc3CC(=O)c3sccc32)CC1 [Ketotifen fumarate] (stock concentration (mM, diluted 1:100): 8.9)",2.1
13,"CN1CCc2cc(Cl)c(O)cc2[C@@H](c2ccccc2)C1 (stock concentration (mM, diluted 1:100): 9.9)",3.2
14,"COc1ccccc1N1CCN(CCCNc2cc(=O)n(C)c(=O)n2C)CC1 [Urapidil hydrochloride] (stock concentration (mM, diluted 1:100): 10)",-0.7
15,"O=C1c2c(O)cc(O)cc2OC(c2ccc(O)c(O)c2)C1O (stereo not given) [Taxifolin] (stock concentration (mM, diluted 1:100): 10.1)",-0.52
16,"CC[C@@]1(O)C(=O)OCc2c1cc1n(c2=O)Cc2cc3c(CN(C)C)c(O)ccc3nc2-1 [Topotecan hydrochloride] (stock concentration (mM, diluted 1:100): 9.2)",0.22
17,"COc1cc(C)nc(-n2nc(C)cc2OC)n1 [Mepirizole] (stock concentration (mM, diluted 1:100): 10)",-1.87
18,"Cc1onc(-c2ccccc2)c1-c1ccc(S(N)(=O)=O)cc1 [Valdecoxib] (stock concentration (mM, diluted 1:100): 10)",-1.51
19,"O=c1[nH]c(=O)n(C2CCCO2)cc1F (stereo not given) [Ftorafur] (stock concentration (mM, diluted 1:100): 10)",0.93
20,"C[C@H]1O[C@H](O[C@H]2[C@H](O)[C@@H](O)[C@@H](O[C@H]3[C@H](O)[C@@H](O)C(O)O[C@@H]3CO)O[C@@H]2CO)[C@H](O)[C@@H](O)[C@@H]1N[C@H]1C=C(CO)[C@@H](O)[C@H](O)[C@H]1O (stereo not given in full) [Acarbose] (stock concentration (mM, diluted 1:100): 10)",-0.56

row,Structure (SMILES),HIS4 meiotic recombination assay sensitivity score
1,"CCN(CC)CC(=O)Nc1c(C)cccc1C [Lidocaine] (stock concentration (mM, diluted 1:100): 9.6)",-2.75
2,"Cc1cc2c(s1)Nc1ccccc1N=C2N1CCN(C)CC1 [Olanzapine] (stock concentration (mM, diluted 1:100): 9.9)",1.61
3,"CC(COc1ccccc1Cc1ccccc1)N1CCCCC1 (stereo not given) [Benproperine phosphate] (stock concentration (mM, diluted 1:100): 10)",7.79 (active)
4,"CCOC(=O)O[C@]1(C(=O)OCCl)CC[C@H]2[C@@H]3CCC4=CC(=O)C=C[C@]4(C)[C@H]3[C@@H](O)C[C@@]21C [Loteprednol etabonate] (stock concentration (mM, diluted 1:100): 10)",-0.2
5,"O=C(O)c1cc(/N=N/c2ccc(S(=O)(=O)Nc3ccccn3)cc2)ccc1O [Sulfasalazine] (stock concentration (mM, diluted 1:100): 10)",-0.54
6,"CNCCCCOc1ccccc1Cc1ccccc1 [Bifemelane] (stock concentration (mM, diluted 1:100): 10)",9.23 (active)
7,"CCN1CCC[C@H]1CNC(=O)c1cc(S(N)(=O)=O)ccc1OC [Levosulpiride] (stock concentration (mM, diluted 1:100): 10)",0.77
8,"C[C@]12C[C@H](O)[C@H]3[C@@H](CCC4=CC(=O)CC[C@@]43C)[C@@H]1CC[C@@H]2C(=O)CO [Corticosterone] (stock concentration (mM, diluted 1:100): 10)",1.37
9,"Clc1ccccc1C(c1ccccc1)(c1ccccc1)n1ccnc1 [Clotrimazole] (stock concentration (mM, diluted 1:100): 10)",-0.98
10,"CC1=Nc2ccc(Cl)cc2S(=O)(=O)N1 [Diazoxide] (stock concentration (mM, diluted 1:100): 10)",-1.19
11,"O=C(NCCO[N+](=O)[O-])c1cccnc1 [Nicorandil] (stock concentration (mM, diluted 1:100): 10)",0.03
12,"OCCOCCN1CCN(C2=Nc3ccccc3Sc3ccccc32)CC1 [Quetiapine hemifumarate] (stock concentration (mM, diluted 1:100): 7.7)",5.3 (active)
13,"COC(=O)C1=C(C)NC(C)=C(C(=O)OC(C)C)C1c1cccc2nonc12 (stereo not given) [Isradipine] (stock concentration (mM, diluted 1:100): 9.9)",5.46 (active)
14,"CN1C2CCCC1CC(NC(=O)c1nn(C)c3ccccc13)C2 (stereo not given) [Granisetron hydrochloride] (stock concentration (mM, diluted 1:100): 9)",0.28
15,"COc1ccc2c(c1)c(CC(=O)O)c(C)n2C(=O)c1ccc(Cl)cc1 [Indomethacin] (stock concentration (mM, diluted 1:100): 10.5)",0.4
16,"CCN1CCCC1CNC(=O)c1cc(S(=O)(=O)CC)c(N)cc1OC (stereo not given) [Amisulpride] (stock concentration (mM, diluted 1:100): 10)",-0.66
17,"CCCCCNC(=N)N/N=C/c1c[nH]c2ccc(OC)cc12 [Tegaserod maleate] (stock concentration (mM, diluted 1:100): 7.2)",-0.84
18,"C[C@H]1C[C@H]2[C@@H]3CCC4=CC(=O)C=C[C@]4(C)[C@@]3(Cl)[C@@H](O)C[C@]2(C)[C@@]1(O)C(=O)CO [Beclomethasone] (stock concentration (mM, diluted 1:100): 10)",-3.46
19,"CN1[C@@H](CC(=O)c2ccccc2)CCC[C@H]1C[C@H](O)c1ccccc1 [Lobeline hydrochloride] (stock concentration (mM, diluted 1:100): 10)",0.57
20,"CCCCC(=O)N(Cc1ccc(-c2ccccc2-c2nnn[nH]2)cc1)[C@H](C(=O)O)C(C)C [Valsartan] (stock concentration (mM, diluted 1:100): 10)",-0.5
